# Measurements published in PubChem BioAssay (Tox21).
# Several values for one entry are separate records, joined by “and”; a condition that tells them apart may be missing. Equal values may be shown once. Results filed as inconclusive are left out. A call without a number means that no potency is given here. Some compounds were tested as several samples or in several runs, with calls that do not always agree. Activity calls are given as the source filed them. Calls follow the shape of the dose curve; as a rule, active = well fitted curve in the direction sought with a large enough effect in the repeat runs; inconclusive = weak or mixed curves; inactive = no such curve, though single readings can be large; an effect the other way counts as inactive or inconclusive.
# Columns and labels:
# [1] = A CellTox Green Cytotoxicity Assay to monitor cytotoxicity in HEK293 cells - 40 hour (AID 1224871); also: nearly all actives have a fitted effect of over 45% in size; also: potency is read from the fitted curve at half-maximal effect
# Outline: (§1)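 Cells (HEK293, 600/well) and dye reagent are dispensed together. After 5 h at 37 C, 23 nL compound is pinned in. Plates stay at 37 C for 40 h with fluorescence read at 0h, 8h, 16h, 24h, 32h and 40h.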
# [2] = qHTS RealTime-Glo MT Cell Viability Assay in HEK293 cells - 16 hour (AID 1224872); also: top concentration of the series differs between compounds; nearly all actives have a fitted effect of over 50% in size
# Outline: (§2)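 HEK293 cells seeded with NanoLuc/prosubstrate reagent, rested 5 h at 37 C, then dosed and kept at 37 C up to 40 h. Nonlytic real-time luminescence from viable cells read at 0, 8, 16, 24, 32 and 40 h.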
# [3] = qHTS RealTime-Glo MT Cell Viability Assay in HepG2 cells - 8 hour (AID 1224873); also: nearly all actives have a fitted effect of over 55% in size
# Outline: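 HepG2 cells mixed with RealTime-Glo MT reagents (NanoLuc plus cell-permeant prosubstrate) were seeded at 600 cells/well, incubated 5 h at 37 C/5% CO2, then pinned with compounds in DMSO; nonlytic luminescence tracked viability during 40 h treatment.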
# [4] = qHTS RealTime-Glo MT Cell Viability Assay in HEK293 cells - 40 hour (AID 1224874); settings: RealTime-Glo luminescence; max response: stronger effect = lower value; also: nearly all actives have a fitted effect of over 50% in size
# Outline: (§3)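 Real-time viability in HEK293: signal arises when living cells convert a prosubstrate for NanoLuc in the medium, so luminescence tracks viable cell number. Compound (23 nL, DMSO) added 5 h post-seeding; kinetic reads at 0–40 h, 37 C.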
# [5] = A CellTox Green Cytotoxicity Assay to monitor cytotoxicity in HEK293 cells - 24 hour (AID 1224875); also: series mostly up to about 77 µM; nearly all actives have a fitted effect of over 45% in size
# Outline: as §1
# [6] = A CellTox Green Cytotoxicity Assay to monitor cytotoxicity in HepG2 cells - 16 hour (AID 1224876); also: nearly all actives have a fitted effect of over 45% in size; also: potency is read from the fitted curve at half-maximal effect
# Outline: (§4)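 Cells and non-lytic dye reagent are dispensed together (600 HepG2 cells/well) and incubated 5 h before DMSO compound transfer. Kinetic fluorescence is then recorded in the same wells during 40 h at 37 C.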
# [7] = A CellTox Green Cytotoxicity Assay to monitor cytotoxicity in HepG2 cells - 24 hour (AID 1224878); also: nearly all actives have a fitted effect of over 45% in size; also: potency is read from the fitted curve at half-maximal effect
# Outline: as §4
# [8] = A CellTox Green Cytotoxicity Assay to monitor cytotoxicity in HepG2 cells - 40 hour (AID 1224879); also: nearly all actives have a fitted effect of over 40% in size; also: potency is read from the fitted curve at half-maximal effect
# Outline: as §4
# [9] = A CellTox Green Cytotoxicity Assay to monitor cytotoxicity in HEK293 cells - 32 hour (AID 1224881); also: nearly all actives have a fitted effect of over 40% in size; also: potency is read from the fitted curve at half-maximal effect
# Outline: as §1
# [10] = A CellTox Green Cytotoxicity Assay to monitor cytotoxicity in HepG2 cells - 0 hour (AID 1224882); also: nearly all actives have a fitted effect of over 35% in size; also: potency is read from the fitted curve at half-maximal effect
# Outline: as §4
# [11] = A CellTox Green Cytotoxicity Assay to monitor cytotoxicity in HepG2 cells - 32 hour (AID 1224883); also: nearly all actives have a fitted effect of over 50% in size; also: potency is read from the fitted curve at half-maximal effect
# Outline: as §4
# [12] = A CellTox Green Cytotoxicity Assay to monitor cytotoxicity in HEK293 cells - 8 hour (AID 1224884); also: nearly all actives have a fitted effect of over 35% in size; also: potency is read from the fitted curve at half-maximal effect
# Outline: as §1
# [13] = qHTS RealTime-Glo MT Cell Viability Assay in HepG2 cells - 16 hour (AID 1224885); also: nearly all actives have a fitted effect of over 50% in size
# Outline: (§5)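 HepG2 cells (600/well) were dispensed with RealTime-Glo reagents, incubated 5 h at 37 °C, then treated with compounds in DMSO for up to 40 h. Nonlytic NanoLuc luminescence reflecting viable cells was read at each stated time point.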
# [14] = qHTS RealTime-Glo MT Cell Viability Assay in HEK293 cells - 24 hour (AID 1224886)
# Outline: as §2
# [15] = qHTS RealTime-Glo MT Cell Viability Assay in HEK293 cells - 8 hour (AID 1224887)
# Outline: as §3
# [16] = A CellTox Green Cytotoxicity Assay to monitor cytotoxicity in HEK293 cells - 16 hour (AID 1224888); also: nearly all actives have a fitted effect of over 35% in size
# Outline: as §1
# [17] = qHTS RealTime-Glo MT Cell Viability Assay in HepG2 cells - 0 hour (AID 1224889); also: nearly all actives have a fitted effect of over 50% in size
# Outline: as §5
# [18] = qHTS RealTime-Glo MT Cell Viability Assay in HepG2 cells - 32 hour (AID 1224877); also: nearly all actives have a fitted effect of over 55% in size
# Outline: as §5
# [19] = qHTS RealTime-Glo MT Cell Viability Assay in HEK293 cells - 0 hour (AID 1224880)
# Outline: as §3
# [20] = A CellTox Green Cytotoxicity Assay to monitor cytotoxicity in HepG2 cells - 8 hour (AID 1224890); also: nearly all actives have a fitted effect of over 45% in size; also: potency is read from the fitted curve at half-maximal effect
# Outline: as §4
SMILES,Potency [1],Potency [2],Potency [3],max response [4],Potency [5],Potency [6],Potency [7],Potency [8],Potency [9],Potency [10],Potency [11],Potency [12],Potency [13],Potency [14],Potency [15],Potency [16],Potency [17],Potency [18],Potency [19],Potency [20]
CCC=O,inactive,inactive,inactive,5.02% (inactive),inactive,inactive,inactive,inactive,inactive,inactive,inactive,inactive,inactive,inactive,inactive,inactive,inactive,,,
CC(=O)CC(C)C,inactive,inactive,inactive,14.5% (inactive),inactive,inactive,inactive,inactive,inactive,inactive,inactive,inactive,inactive,inactive,inactive,inactive,inactive,,,
O=C1CCCCCCCCCCCN1,inactive,inactive,inactive,,inactive,inactive,inactive,inactive,inactive,inactive,inactive,inactive,,inactive,inactive,inactive,inactive,inactive,inactive,inactive
CC(C)NC(=O)NC(C)C,inactive,inactive,inactive,4.41% (inactive),inactive,inactive,inactive,inactive,,inactive,inactive,inactive,inactive,inactive,inactive,inactive,inactive,,inactive,inactive
N=C(N)c1ccccc1,inactive,inactive,inactive,,inactive,inactive,inactive,inactive,inactive,inactive,inactive,inactive,inactive,inactive,inactive,inactive,inactive,inactive,inactive,inactive
O=C(O)CCCc1ccccc1,inactive,inactive,inactive,0.564% (inactive),inactive,,,inactive,inactive,,inactive,inactive,inactive,inactive,inactive,inactive,inactive,,,
Brc1c(NC2=NCCN2)ccc2nccnc12,inactive,inactive,inactive,-1.41% (inactive),inactive,inactive,inactive,inactive,inactive,inactive,inactive,inactive,inactive,inactive,inactive,inactive,inactive,,,inactive
C=C1CC[C@H]2C[C@@H]1C2(C)C,inactive,inactive,inactive,,inactive,inactive,inactive,inactive,inactive,inactive,inactive,inactive,inactive,inactive,inactive,inactive,inactive,inactive,inactive,inactive
c1ccc([C@H]2CN3CCSC3=N2)cc1,inactive,inactive,inactive,3.46% (inactive),inactive,inactive,inactive,inactive,inactive,inactive,inactive,inactive,,inactive,inactive,inactive,inactive,,inactive,inactive
CCOC(=O)CC(C)=O,inactive,inactive,inactive,,inactive,inactive,inactive,inactive,inactive,inactive,inactive,inactive,inactive,inactive,inactive,inactive,inactive,inactive,inactive,inactive
O=C(c1ccccc1)C1CCCCC1,24.5 µM (active),inactive,inactive,-10.1% (inactive),,43.6 µM (active),49 µM (active),49 µM (active),,inactive,49 µM (active),inactive,,inactive,inactive,inactive,inactive,,inactive,
NC(=O)Nc1ccccc1,inactive,inactive,inactive,,inactive,inactive,inactive,inactive,inactive,inactive,inactive,inactive,inactive,inactive,inactive,inactive,inactive,inactive,inactive,inactive
C1OCOCO1,inactive,inactive,inactive,2.99% (inactive),inactive,inactive,inactive,inactive,,inactive,inactive,inactive,inactive,inactive,inactive,inactive,inactive,,,inactive
O=c1n(CCO)c(=O)n(CCO)c(=O)n1CCO,inactive and 38.9 µM (active),inactive,inactive,-3.8% (inactive) and 5.95% (inactive),,inactive and 38.9 µM (active),inactive and 38.9 µM (active),inactive and 43.6 µM (active),inactive and 38.9 µM (active),inactive and 43.6 µM (active),inactive and 38.9 µM (active),inactive and 43.6 µM (active),inactive,inactive,inactive,,inactive,,inactive,inactive and 38.9 µM (active)
CCOC(=O)C(=O)OCC,inactive,inactive,inactive,,inactive,inactive,inactive,inactive,inactive,inactive,inactive,inactive,inactive,inactive,inactive,inactive,inactive,inactive,inactive,
